According to PubChem BioAssay:
Calls of active or inactive are those of the source.

Key:
[1] = E. coli DRC41 culture turbidity changes, primary screen, E. coli filamentation inducer project, strain DRC41, OD650, 48 h (AID 1152);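 also: E. coli MC1000 strain DRC41 lacking acrAB efflux pump and sulA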; conditions: E. coli DRC41 (acrAB sulA), higher = more signal, called active from +8 up or from −8 down
[2] = small-molecule binders of probe aLefty1, primary screen, biochemical, small-molecule microarray, 635/667 nm fluorescence (AID 1153); conditions: higher = more signal;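 also: score merges spot fluorescence with signal-to-noise ratio from the scanned slide images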
[3] = PSAC antagonists in infected red cells, primary screen, cell-based, P. falciparum Indochina, OD700, 1 h (AID 1154); conditions: P. falciparum Indochina infected RBC osmotic lysis, higher = more signal, called active from +8 up or from −8 down
[4] = PSAC antagonists in infected red cells, primary screen, cell-based, P. falciparum Indochina, OD700, 2 h (AID 1155);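 also: lysis reports solute entry through the parasite surface anion channel PSAC; channel blockers reduce lysis of infected cells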; conditions: P. falciparum Indochina infected erythrocytes, osmotic lysis OD700; higher = more signal, called active from +8 up or from −8 down
[5] = osmotic lysis modulators in infected erythrocytes, primary screen, PSAC antagonist project, cell-based, P. falciparum Indochina, OD700, 3 h (AID 1156); conditions: higher = more signal, called active from +8 up or from −8 down
[6] = PSAC antagonists in infected red cells, primary screen, cell-based, P. falciparum Indochina, OD700, 18 h (AID 1157); conditions: P. falciparum Indochina infected erythrocytes, osmotic lysis OD700, 18 h; higher = more signal, called active from +8 up or from −8 down
[7] = modulators of S6 phosphorylation in cells, primary screen, cell-based, A549, cytoblot, luminescence, serum-stimulated (AID 1158); conditions: A549 phospho-S6 cytoblot, 5 h, higher = more signal;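 also: serum-stimulated A549 lung adenocarcinoma cells; signal is phosphorylated S6 detected by cytoblot immunostaining with HRP secondary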
[8] = molecular target: NADPH oxidase 2 (Homo sapiens) (UniProt P04839); assay: NOX2-dependent H2O2 signal modulators, primary screen, NOX inhibitor project, cell-based, HEK293-NOX2, PMA-stimulated, Amplex Red fluorescence (AID 1159); conditions: 45 min, higher = more signal, called active from +8 up or from −8 down; also: test concentration not given here
[9] = molecular target: NADPH oxidase 4 (Homo sapiens) (UniProt Q9NPH5); assay: NOX4-dependent H2O2 signal modulators, primary screen, NOX inhibitor project, cell-based, HEK293-NOX4, tetracycline-induced, Amplex Red fluorescence (AID 1160); conditions: 45 min, higher = more signal, called active from +8 up or from −8 down
[10] = molecular target: NADPH oxidase 5 (Homo sapiens) (UniProt Q96PH1); assay: NOX5-dependent H2O2 signal modulators, primary screen, NOX inhibitor project, cell-based, HEK293-NOX5, Amplex Red fluorescence (AID 1161); conditions: HEK293-NOX5, ionomycin, 45 min, higher = more signal
NADPH oxidase 5 (Homo sapiens), sequence (Q96PH1 whole entry, looked up): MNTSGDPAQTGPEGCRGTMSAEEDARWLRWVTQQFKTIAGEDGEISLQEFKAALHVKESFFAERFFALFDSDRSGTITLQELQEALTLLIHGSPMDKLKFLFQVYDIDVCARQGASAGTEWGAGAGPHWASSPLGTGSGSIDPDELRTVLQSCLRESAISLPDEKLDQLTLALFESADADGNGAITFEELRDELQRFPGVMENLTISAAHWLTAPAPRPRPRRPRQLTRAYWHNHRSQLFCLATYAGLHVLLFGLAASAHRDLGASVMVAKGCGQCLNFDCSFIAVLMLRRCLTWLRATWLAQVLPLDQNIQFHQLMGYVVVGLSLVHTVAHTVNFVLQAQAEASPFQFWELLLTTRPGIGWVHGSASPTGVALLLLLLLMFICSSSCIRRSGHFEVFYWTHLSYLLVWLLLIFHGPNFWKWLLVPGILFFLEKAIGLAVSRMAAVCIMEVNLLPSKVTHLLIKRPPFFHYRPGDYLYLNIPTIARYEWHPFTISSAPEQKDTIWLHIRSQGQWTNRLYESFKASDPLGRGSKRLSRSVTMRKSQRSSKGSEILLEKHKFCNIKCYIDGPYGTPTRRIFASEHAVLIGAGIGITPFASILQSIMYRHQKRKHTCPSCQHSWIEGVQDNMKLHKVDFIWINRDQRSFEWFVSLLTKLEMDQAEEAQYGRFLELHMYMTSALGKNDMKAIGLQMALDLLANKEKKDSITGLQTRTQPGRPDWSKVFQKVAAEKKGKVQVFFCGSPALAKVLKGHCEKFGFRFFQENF

NADPH oxidase 2 (Homo sapiens), sequence (P04839 whole entry, looked up): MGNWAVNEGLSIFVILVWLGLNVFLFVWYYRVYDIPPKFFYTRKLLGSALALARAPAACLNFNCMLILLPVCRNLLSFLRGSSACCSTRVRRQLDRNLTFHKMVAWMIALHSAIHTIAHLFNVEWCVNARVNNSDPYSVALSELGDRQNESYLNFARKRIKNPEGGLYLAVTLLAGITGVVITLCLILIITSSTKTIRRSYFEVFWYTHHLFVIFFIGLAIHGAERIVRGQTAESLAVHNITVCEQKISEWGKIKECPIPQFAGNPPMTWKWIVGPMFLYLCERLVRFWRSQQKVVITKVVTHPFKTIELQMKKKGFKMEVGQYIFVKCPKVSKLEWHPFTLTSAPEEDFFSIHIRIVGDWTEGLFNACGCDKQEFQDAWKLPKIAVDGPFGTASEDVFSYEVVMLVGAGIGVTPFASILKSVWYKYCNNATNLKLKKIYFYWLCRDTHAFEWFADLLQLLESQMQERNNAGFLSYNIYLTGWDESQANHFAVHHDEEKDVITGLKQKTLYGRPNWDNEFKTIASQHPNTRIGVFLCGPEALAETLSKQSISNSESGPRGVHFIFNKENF
NADPH oxidase 4 (Homo sapiens), sequence (Q9NPH5 whole entry, looked up): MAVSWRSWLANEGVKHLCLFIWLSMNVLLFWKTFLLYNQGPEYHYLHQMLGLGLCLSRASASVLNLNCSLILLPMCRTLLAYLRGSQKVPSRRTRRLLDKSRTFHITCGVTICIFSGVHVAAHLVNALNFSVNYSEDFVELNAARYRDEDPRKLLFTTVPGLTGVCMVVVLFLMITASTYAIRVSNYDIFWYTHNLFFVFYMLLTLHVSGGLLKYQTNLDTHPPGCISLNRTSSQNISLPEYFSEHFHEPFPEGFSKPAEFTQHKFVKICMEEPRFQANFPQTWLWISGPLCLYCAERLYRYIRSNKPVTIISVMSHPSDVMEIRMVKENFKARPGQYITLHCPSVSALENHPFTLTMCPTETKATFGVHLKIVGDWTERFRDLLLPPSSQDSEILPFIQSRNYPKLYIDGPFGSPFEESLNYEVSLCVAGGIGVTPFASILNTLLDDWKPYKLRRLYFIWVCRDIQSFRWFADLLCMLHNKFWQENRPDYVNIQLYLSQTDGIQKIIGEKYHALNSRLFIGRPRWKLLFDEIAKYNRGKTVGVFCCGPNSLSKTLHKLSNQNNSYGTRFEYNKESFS

Compound	z-score [1]	composite z-score [2]	z-score [3]	z-score [4]	z-score [5]	z-score [6]	z-score [7]	z-score [8]	z-score [9]	z-score [10]
Cc1ccc([C@@H]2CC=C(C(=O)O)[C@H](c3ccccc3)N2S(=O)(=O)c2ccc(C)cc2)cc1	-1.17 (inactive)	1	1.83 (inactive)	0.929 (inactive)	0.692 (inactive)	0.708 (inactive)	-0.256	0.489 (inactive)	-1.2 (inactive)	-0.96
Cc1ccc(S[C@]2(C(=O)O)CC(=O)N(Cc3ccccc3)[C@@H]2c2ccc(CO)cc2)cc1	2.89 (inactive)	0.0215	2.85 (inactive)	-0.263 (inactive)	1.09 (inactive)	-0.707 (inactive)	0.462	-0.198 (inactive)	-0.197 (inactive)	1.6
CC(C)N1CC=CC23O[C@@H]4/C=C\CCCOC(=O)C4[C@H]2C(=O)N(CCO)[C@@H]3C1=O (stereo not given in full)	3.41 (inactive)	-0.0518	2.92 (inactive)	0.236 (inactive)	0.716 (inactive)	-0.806 (inactive)	0.54	1.23 (inactive)	0.375 (inactive)	1.84
CO[C@H]1COC(=O)CC=C[C@H](C)[C@@H](OC)COC(=O)[C@H](Cc2ccccc2)NC(=O)CC=C[C@@H]1C	-0.76 (inactive)	-0.183	-0.235 (inactive)	-0.912 (inactive)	0.959 (inactive)	-2.2 (inactive)	0.659	0.93 (inactive)	-1.49 (inactive)	0.404
COC(=O)[C@@]1(Cc2ccc(OC)cc2)[C@H]2c3cc(C(=O)N(C)C)n(CCc4ccc(OC)c(Br)c4)c3C[C@H]2CN1C(=O)c1ccccc1	-1.52 (inactive)	1.61	3.73 (inactive)	1.39 (inactive)	0.307 (inactive)	1.35 (inactive)	-0.21	-0.052 (inactive)	0.493 (inactive)	0.527
CO[C@H]1COC(=O)[C@H](Cc2ccccc2)NC(=O)CC=C[C@@H](C)[C@H](OC)COC(=O)CC=C[C@@H]1C	0.284 (inactive)	-0.0241	-0.144 (inactive)	-1.22 (inactive)	-1 (inactive)	-1.27 (inactive)	0.501	-3.05 (inactive)	0.103 (inactive)	0.784
Cc1ccc(S(=O)(=O)N[C@H]2COC(=O)CC=C[C@H](C)COC(=O)N[C@@H](C)C(=O)CC=C[C@@H]2C)cc1	0.0157 (inactive)	-0.191	1.3 (inactive)	0.678 (inactive)	1.1 (inactive)	0.451 (inactive)	1.87	0.142 (inactive)	-1.45 (inactive)	-0.213
CCc1cccc(NC(=O)O[C@H]2[C@H](OC(=O)Nc3ccccc3)[C@@H](OC(=O)Nc3ccccc3)[C@@H](OC)O[C@@H]2CO)c1	0.172 (inactive)	0.424	5.28 (inactive)	1.13 (inactive)	-0.298 (inactive)	0.667 (inactive)	0.211	-6.71 (inactive)	-1.24 (inactive)	-2.35
CN1C(=O)C2C=CC(C(O)c3ccc(N(C)C)cc3)N(Nc3ccc([N+](=O)[O-])cc3[N+](=O)[O-])C2C1=O (stereo not given)	-0.692 (inactive)	0.719	2.33 (inactive)	1.27 (inactive)	-0.169 (inactive)	1.05 (inactive)	-0.444	-0.742 (inactive)	-1.39 (inactive)	-0.0769
COC(=O)C1=CC(c2ccc(CO)cc2)=CC(c2cccs2)N(Cc2cccc(OC(F)(F)F)c2)C=C1C(=O)OC (stereo not given)	-1.66 (inactive)	0.641	10.9 (active)	1.87 (inactive)	0.615 (inactive)	1.43 (inactive)	-0.264	-1.76 (inactive)	-1.96 (inactive)	-2.87
Cc1ccc(N2C(=O)c3ccccc3[C@](C)(C(=O)NCC(C)C)[C@@H]2c2ccc(CO)cc2)nc1	-0.262 (inactive)	-0.147	1.84 (inactive)	0.707 (inactive)	1.26 (inactive)	0.937 (inactive)	-0.0528	0.253 (inactive)	-0.657 (inactive)	-1.63
COc1cccc([C@@H]2[C@@H](C)CC[C@H]3C(=O)N4[C@H](c5cccc(OC)c5)[C@@H](C)CC[C@H]4C(=O)N23)c1	-0.0799 (inactive)	-0.234	-0.0074 (inactive)	-0.69 (inactive)	-1.21 (inactive)	-0.987 (inactive)	3.15	0.181 (inactive)	0.349 (inactive)	0.796
O=C1OCCC/C=C\[C@H]2OC34C=CCN(CCN5CCOCC5)C(=O)[C@H]3N(CCCCCO)C(=O)[C@@H]4C12 (stereo not given in full)	-0.938 (inactive)	-0.0984	1.07 (inactive)	-0.314 (inactive)	-0.566 (inactive)	-0.525 (inactive)	-0.768	0.796 (inactive)	-0.109 (inactive)	1.01
CO[C@@H]1COC(=O)[C@@H]2CCCN2C(=O)CC=C[C@@H](C)[C@H](OC)COC(=O)[C@@H]2CCCN2C(=O)CC=C[C@H]1C	1.11 (inactive)	-0.0984	-0.0896 (inactive)	0.0184 (inactive)	0.11 (inactive)	-0.113 (inactive)	0.956	-0.353 (inactive)	0.476 (inactive)	0.606
COCCOC(=O)N1C(=O)[C@@]2(c3cc(C#CC4=CCCCC4)ccc31)[C@H](C(=O)NC[C@H](O)c1ccccc1)[C@H]1C(=O)O[C@H](c3ccccc3)[C@H](c3ccccc3)N1[C@@H]2c1ccc(OCCO)cc1	-0.999 (inactive)	0.197	3.71 (inactive)	2.15 (inactive)	-0.681 (inactive)	1.05 (inactive)	0.0766	1.54 (inactive)	1.17 (inactive)	1.59
C=CC[C@]1(C(=O)OC)N=C(c2ccc(OCCCO)cc2)O[C@H]1c1ccccc1CN=[N+]=[N-]	0.919 (inactive)	0.419	21.2 (active)	4.18 (inactive)	1.7 (inactive)	0.786 (inactive)	0.363	-3.18 (inactive)	-0.411 (inactive)	-2.23
C=CCC(OC(C)=O)[C@@H]1[C@@H](N(Cc2cc3ccccc3o2)C(=O)Cc2ccc(F)cc2)c2cc(OCCCO)ccc2N1C(=O)c1ccc(-c2ccccc2)cc1 (stereo not given in full)	1.66 (inactive)	0.0091	-0.171 (inactive)	0.229 (inactive)	-0.454 (inactive)	0.0413 (inactive)	0.437	0.578 (inactive)	0.684 (inactive)	0.314
C[C@@H]1C=CCC(=O)OC[C@H]2O[C@@H](C=C[C@@H]2O)[C@H](C)C=CCC(=O)OC[C@H]2O[C@H]1C=C[C@@H]2O	-1.91 (inactive)	0.596	0.43 (inactive)	0.278 (inactive)	-1.65 (inactive)	-0.725 (inactive)	2.22	-1.01 (inactive)	0.418 (inactive)	0.0421
C[N+](C)(C)CCCC[C@@H]1NC(=O)[C@H]2C[C@@H](C(=O)NCc3ccc(F)cc3)[C@@H](c3cccc(OCCO)c3)N2C1=O	0.923 (inactive)	-0.0536	2.46 (inactive)	-1.3 (inactive)	-5.77 (inactive)	-2.37 (inactive)	0.123	0.999 (inactive)	0.834 (inactive)	1.53
CC(C)(C)OC(=O)CC[C@]1(C(=O)N2CCCCC2)N=C(c2ccc(OCCCO)cc2)O[C@H]1c1ccccc1	0.978 (inactive)	-0.294	24 (active)	6.24 (inactive)	1.03 (inactive)	-0.186 (inactive)	2.2	-1.41 (inactive)	1.02 (inactive)	0.541
COc1ccc(C(=O)Nc2ccc(CN3C(=O)[C@]4(O[C@H](CCn5cc(CCO)nn5)[C@@H]([Si](C)(C)c5ccc(OC)cc5)[C@@H]4C)c4ccccc43)cc2)cc1	0.173 (inactive)	0.0253	9.37 (active)	2.64 (inactive)	1.68 (inactive)	1.67 (inactive)	-0.196	0.844 (inactive)	0.392 (inactive)	3.29
CO[C@H]1O[C@H](CO)[C@@H](OC(=O)Nc2ccc(Oc3ccccc3)cc2)[C@H](OC(=O)Nc2ccccc2-c2ccccc2)[C@H]1OC(=O)Nc1ccccc1-c1ccccc1	1.38 (inactive)	0.371	2.14 (inactive)	0.647 (inactive)	0.55 (inactive)	-1.37 (inactive)	-0.151	1.95 (inactive)	-0.7 (inactive)	0.176
CN(C)c1ccc(C(O)C2C=CC3C(=O)NC(=O)C3N2Nc2ccc(Cl)cc2Cl)cc1 (stereo not given)	-0.85 (inactive)	0.68	3.51 (inactive)	0.567 (inactive)	1.45 (inactive)	1.27 (inactive)	-0.645	-1.15 (inactive)	-4.56 (inactive)	-2.72
CCCCCCc1nc(-c2cc(C)c(OC)c(C)c2)cc2c1[Si](C(C)C)(C(C)C)O[C@H]2c1ccccc1	-0.548 (inactive)	-0.0989	1.31 (inactive)	-0.0446 (inactive)	1.06 (inactive)	0.0157 (inactive)	0.561	-0.313 (inactive)	-1.16 (inactive)	-2.07
C=CCC(OC(C)=O)[C@@H]1[C@@H](N(Cc2cccc3ccccc23)C(=O)c2ccc(C)cc2)c2cc(OCCCO)ccc2N1C(=O)c1ccc(-c2ccccc2)cc1 (stereo not given in full)	2.5 (inactive)	0.0384	0.441 (inactive)	-1.33 (inactive)	-1.24 (inactive)	-1.5 (inactive)	2.07	-0.0559 (inactive)	1.01 (inactive)	2.96
